Screening results (PubChem BioAssay)
TEAD-YAP inh: TEAD-YAP interaction inhibition; inhibition, % at 9.12 µM; HEK-TIYL cells, TEAD-Gal4/YAP UAS-luciferase luminescence; AID 1259422; hit rate 1.4% among 640,000; in the data active means inhibition above about 32%;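 further: 0% = median of test compound wells and 100% = reference inhibitor wells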
GPR151 ag: human GPR151 activation. Q8TDV0. PathHunter beta-arrestin GPR151 cells, luminescence. activation, % at 11.2 µM. hit rate 1% among 650,000. AID 1508602; in the data active means activation above about 4.9%;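 further: 0% = median of compound wells and 100% = cells with positive control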
MITF primary: blocks human microphthalmia-associated transcription factor; AlphaScreen MITF homodimerization, bead proximity signal; inhibition, % at 2.6 µM; hit rate 0.91% among 650,000; in the data active means inhibition above about 50%;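 further: 0% = vehicle wells with protein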
Target sequence (O75030 whole entry, looked up): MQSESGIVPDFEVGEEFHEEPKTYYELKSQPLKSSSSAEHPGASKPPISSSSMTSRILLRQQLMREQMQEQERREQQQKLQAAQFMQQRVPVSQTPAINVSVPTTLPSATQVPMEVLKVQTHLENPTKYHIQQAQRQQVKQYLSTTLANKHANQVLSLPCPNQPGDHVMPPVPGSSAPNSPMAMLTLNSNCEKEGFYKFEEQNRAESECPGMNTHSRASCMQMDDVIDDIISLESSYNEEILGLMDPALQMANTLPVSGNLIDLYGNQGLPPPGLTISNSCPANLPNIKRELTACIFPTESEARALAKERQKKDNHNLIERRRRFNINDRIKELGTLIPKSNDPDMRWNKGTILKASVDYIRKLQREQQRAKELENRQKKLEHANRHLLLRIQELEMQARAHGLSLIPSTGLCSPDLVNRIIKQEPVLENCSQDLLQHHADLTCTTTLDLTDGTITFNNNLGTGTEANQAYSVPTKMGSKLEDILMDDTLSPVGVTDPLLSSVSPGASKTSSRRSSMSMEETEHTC
FBW7 activator: activators of human E3 ligase FBW7 | Q969H0 | AlphaScreen FBW7–phospho-cyclin E peptide binding, activator screen | normalized activity (activation), % at 26.1 µM | hit rate 0.13% among 650,000 | AID 1259310; in the data active means normalized activity above about 1.9%;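 further: purified mutant Fbw7 with reduced substrate affinity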
* hit, by the source's call; . = no result shown; ! = a repeat was not active. Only some compounds are listed: those with a hit (about 3.5% of all), similar ones and a draw of the others.

SMILES | TEAD-YAP inh | GPR151 ag | MITF primary | FBW7 activator
O=[N+]([O-])c1ccccc1CN1CCN(Cc2ccccc2)CC1 | -9.7 | 1.5 | 17.2 | 0.0
CC(C)=CCCC1(C)C=Cc2c(O)c3c(c(CC=C(C)C)c2O1)OC12C(=CC4CC1C(C)(C)OC2(C/C=C(\C)C(N)=O)C4=O)C3=O (stereo not drawn) | 37.7* | 4.9 | 17.0 | 0.1
Cc1ccc(N2C(=O)CC(=O)NC2=S)c(C)c1 | -0.6 | -1.5 | 8.6 | 0.3
COCCOC(=O)C1=C(N)OC2=C(C(=O)CC(C)(C)C2)C12C(=O)Nc1ccccc12 (stereo not drawn) | 4.7 | 0.0 | 14.2 | -0.1
COC1=CC(=O)O[C@@H](CCc2ccc3c(c2)OCO3)C1 | 11.8 | 2.0 | 20.8 | 0.5
O=C1C(=O)c2ccccc2-c2ccccc21 | 99.0* | 1.2 | 16.3 | -0.9
NNc1nc(Nc2ccc(F)cc2)nc(N2CCOCC2)n1 | -10.4 | 0.1 | 8.3 | -0.2
O=C1NC(=S)N(c2cccc(F)c2)C(=O)/C1=C/c1ccc(Br)o1 | 4.1 | -1.0 | 83.7* | -0.1
CC(C)C[C@H]1NC(=O)[C@H]2CNCCN2C1=O | -0.9 | 0.0 | 3.4 | -0.1
CCOc1ccc(N2C(=O)/C(=C/c3ccc(Br)o3)C(=O)NC2=S)cc1 | 9.8 | -1.6 | 79.4* | -0.2
COc1ccc2[nH]cc(CN(C)C)c2c1 | 12.4 | 2.2 | 8.7 | 0.6
N/C(=N\[N+](=O)[O-])Nc1ccc(NC(=O)Nc2ccccc2)cc1 | 19.3 | 0.4 | -24.7 | 0.0
COc1ccc(OC)c(C2=NCC(=O)Nc3c2oc2ccc(Cl)cc32)c1 | 58.6* | 3.2 | 10.9 | 0.1
O=C(Nc1cccc(C(F)(F)F)c1)c1cc(Cl)ccc1O | 78.3* | -0.9 | 4.5 | 0.4
CN1Cc2c(ccc3c2OCO3)[C@@H]2[C@H]1c1cc3c(cc1C[C@@H]2O)OCO3 | 62.0* | -0.1 | 6.5 | 0.1
CCN1CCN(Cc2cccc(OC)c2OC)CC1 | -9.1 | -1.6 | -4.8 | 0.4
C[N+]1(C)CCc2cc3c(cc2[C@H]1[C@@H]1OC(=O)c2c1ccc1c2OCO1)OCO3 | -3.8 | 4.1 | 19.5 | 0.9
C/C=C(/C)C(=O)O[C@H]1C(C)=C2[C@H]([C@@H]1OC(=O)CCCCCCC)[C@@](C)(OC(C)=O)C[C@H](OC(=O)CCC)[C@@]1(O)[C@H]2OC(=O)[C@@]1(C)O | 57.0* | 0.1 | 11.1 | 0.2
CN(c1ccc2[nH]ncc2c1)C1CCNCC1 | 2.2 | -1.6 | 17.3 | -0.1
CCOc1ccc(N2C(=O)NC(=O)/C(=C/c3cn(C(C)=O)c4ccccc34)C2=O)cc1 | 2.1 | 1.0 | 19.3 | 0.2
Brc1ccccc1CN1CCOCC1 | -9.4 | 0.0 | 35.6 | 0.1
O=C(NCCN1CCOCC1)c1ccnc(Cl)c1 | -6.5 | 0.2 | 1.4 | 0.7
CC(C)OP(=S)(OC(C)C)SCC1=CCC2CC1C2(C)C (stereo not drawn) | 0.5 | 0.1 | -6.2 | 0.0
CCOC(=O)C1=C(C)NC(C)=C2C(=O)Oc3ccccc3C12 (stereo not drawn) | 0.5 | 0.5 | -3.2 | 0.1
CC(=O)OC1CCNC2CCCCC21 (stereo not drawn) | 6.6 | -0.5 | -2.0 | -0.2
SMILES | TEAD-YAP inh | GPR151 ag | MITF primary | FBW7 activator
O=C(c1ccccc1)c1cc(Br)ccc1NC(=O)c1sc2ccccc2c1Cl | -3.2 | -0.9 | 1.9 | 0.0
CC1CCC(C(C)C)C(OC(=O)Cn2c(COc3ccccc3)[n+](C)c3ccccc32)C1 (stereo not drawn) | 37.0* | 1.5 | -10.8 | 0.0
O=C1NC(=O)C(=Cc2ccc(Sc3ccc(Cl)cc3)c([N+](=O)[O-])c2)C(=O)N1 | -7.5 | 0.1 | 16.1 | -1.2
CC(=O)Oc1ccc(/C=C/c2cc(OC(C)=O)cc(OC(C)=O)c2)cc1 | 96.0* | -7.4 | 0.4 | -0.1
Oc1ccc(Cl)cc1CN1CCN(c2ccccc2)CC1 | 6.0 | 0.9 | -9.6 | 0.1
CC(=O)c1ccc(-c2ccc(C=C3C(=O)NC(=S)NC3=O)o2)cc1 | -11.6 | -0.2 | 28.3 | -0.3
O=C(c1noc2c1COc1ccccc1-2)N1CCC2(CC1)OCCO2 | 74.9* | -5.7 | 10.1 | 0.9
Cc1ccc(/C=C2\C(=O)NC(=S)N(c3cccc(F)c3)C2=O)o1 | 0.1 | 2.1 | 11.7 | 0.0
COc1ccc(/C=C2\N=C(c3cncc(Br)c3)OC2=O)cc1 | 9.4 | -0.6 | 3.7 | 0.4
CC(C)[C@]12O[C@H]1[C@@H]1O[C@]13[C@]1(O[C@H]1C[C@H]1C4=C(CC[C@@]13C)C(=O)OC4)[C@@H]2O | 90.5* | 1.0 | 2.6 | 0.0
CN(C)c1ccc(/C=N/N=C(\N)N[N+](=O)[O-])cc1 | -40.8 | -1.2 | -0.9 | -0.1
N#Cc1c(/N=C/c2c(O)n(Cc3ccco3)c(=O)[nH]c2=O)sc2c1CCCC2 | -6.8 | 0.8 | 53.1* | -0.9
O=C1NC(=O)C(=Cc2ccc(OCc3cccc(C(=O)O)c3)cc2)C(=O)N1 | 71.2* | -7.7 | -3.3 | -0.4
CCOC(=O)C1=C(N)Oc2cc(O)ccc2C12C(=O)N1c3c(cccc32)C(C)CC1(C)C (stereo not drawn) | 8.0 | 0.0 | 6.4 | 0.0
O=C1NC(=S)N(c2ccc(F)cc2)C(=O)/C1=C/c1ccco1 | -4.8 | -0.3 | 63.2* | -1.0
COc1ccc(CCN(C)Cc2ccco2)cc1OC | -10.1 | -0.1 | 27.0 | -0.1
O=C(Oc1ccc([N+](=O)[O-])c2cccnc12)c1cccc(S(=O)(=O)N2CCOCC2)c1 | 6.4 | 1.1 | 71.5* | -1.1
COc1cc([C@@H]2c3cc4c(cc3[C@H](OC(C)=O)[C@H]3COC(=O)[C@@H]23)OCO4)cc(OC)c1OC | 52.0* | 3.0 | -6.1 | 0.8
COc1ccc(C)cc1NC(=O)N(Cc1cccnc1)C1CCN(Cc2ccncc2)CC1 | -9.1 | 1.4 | -0.6 | -0.2
CN1CCN(c2cccc3c2C(=O)c2ccccc2C3=O)CC1 | 37.4* | 0.1 | 6.7 | -0.4
O=C1NC(=S)N(c2ccccc2)C(=O)/C1=C\C=C\c1ccco1 | -2.5 | -0.6 | 74.9* | -0.8
Cc1cc(N2C(=O)C3CCCN3C2c2ccc(F)cc2)no1 (stereo not drawn) | -3.6 | -0.4 | 3.4 | 0.6
CCN(CC)P(=S)(c1ccc(C=O)o1)N(CC)CC | 2.3 | 0.2 | -3.2 | -0.2
CC(=O)OC1CCC23C(=O)OC45CCC(C6=CC(=O)OC6)C4(C)CCC2C5CCC3(O)C1 (stereo not drawn) | 101.5* | 2.2 | -6.3 | 0.0
C[C@@H]1O[C@@H](O[C@H]2C[C@@H](O)[C@]3(CO)C4C(CC[C@]3(O)C2)[C@@]2(O)CC[C@H](C3=CC(=O)OC3)[C@@]2(C)C[C@H]4O)[C@H](O)[C@H](O)[C@H]1O (stereo partly drawn) | 99.3* | -0.1 | -0.1 | 0.0
SMILES | TEAD-YAP inh | GPR151 ag | MITF primary | FBW7 activator
CCOC(=O)C12OC1(c1ccc(CC)cc1)C(=O)c1ccccc1C2=O (stereo not drawn) | 36.6* | 0.2 | 21.3 | 0.1
CCOc1ccc(N2C(=O)/C(=C/c3ccc(C)o3)C(=O)NC2=S)cc1 | -0.7 | 1.3 | 13.7 | -0.2
CN(C)c1ccc(-c2cc[n+](C)cc2)cc1 | 55.9* | 2.5 | 16.9 | 0.1
CCCc1noc(CN2CCN3CCCC3C2)n1 (stereo not drawn) | 1.8 | 0.3 | 5.0 | -0.1
O=C1NC(=S)NC(=O)C1=Cc1ccc(-c2ccc(Cl)c(C(=O)O)c2)o1 | -5.7 | 1.0 | 69.2* | -1.5
CCN(CC)CCO[C@H]1CC[C@@]2(C)C(=CCC3C2CC[C@]2(C)C(=O)CCC32)C1 (stereo partly drawn) | . | -0.1 | -8.0 | 0.1
O=C1NC(=S)NC(=O)C1=Cc1ccc(-c2ccc(C(=O)O)c(O)c2)o1 | -7.0 | -0.1 | 81.9* | -0.3
